# Data reported in PubChem BioAssay.
# For part of these data: Measured potencies and affinities stand elsewhere. The source made the active and inactive calls.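 The calls were made as follows, unless noted: active = dose curve with midpoint inside tested range, moderate steepness, plateau gap beyond fit error, low compound glow and bead-link interference; inactive = the rest.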
# Experiments:
# [1] = molecular target: Cell division control protein 42 homolog (Homo sapiens) (UniProt P60953); assay: inhibition of fluorescent GTP binding to constitutively active Cdc42 – biochemical, multiplex bead flow cytometry, Bodipy-FL-GTP, dose response (AID 1333;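 active = fitted half-maximal concentration within the tested dose range, moderate curve steepness, a statistically real signal drop, and little compound fluorescence or tag-binding interference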)
# [2] = molecular target: Cell division control protein 42 homolog (Homo sapiens) (UniProt P60953); assay: inhibition of fluorescent GTP binding to wildtype Cdc42 – biochemical, multiplex bead flow cytometry, Bodipy-FL-GTP, dose response (AID 1334;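 active = fitted half-maximal concentration within the tested range, moderate curve steepness, significant signal drop, and little compound fluorescence or bead-linkage interference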); conditions: bead-based flow cytometry, Bodipy-FL-GTP binding to GST-Cdc42; at 100 µM (top of the series) unless noted
# [3] = molecular target: GTPase HRas (Homo sapiens) (UniProt P01112); assay: Ras wt fluorescent GTP loading blockade – biochemical, wildtype, multiplex bead flow cytometry, dose response (AID 1335;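 active = fitted half-maximal concentration within 10 nM to 100 µM, steepness 0.5 to 2, significant signal drop, low assay interference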); conditions: bead-based flow cytometry, Bodipy-GTP binding to GST-Ras; at 100 µM (top of the series) unless noted
# [4] = test system: Ras-related protein Rab-7a (dog), GTP binding; assay: blockers of fluorescent GTP binding to Rab7 – biochemical, wildtype, multiplex bead flow cytometry, dose response (AID 1336; call rule not given here)
# [5] = molecular target: Ras-related C3 botulinum toxin substrate 1 (Homo sapiens) (UniProt P63000); assay: inhibition of wildtype Rac1 nucleotide loading – biochemical, multiplex bead flow cytometry, dose response (AID 1340); conditions: GST-Rac1 beads, Bodipy-FL-GTP binding; at 100 µM (top of the series) unless noted
# [6] = molecular target: GTPase HRas (Homo sapiens) (UniProt P01112); assay: blockade of GTP loading onto mutant Ras – biochemical, activated mutant, multiplex bead flow cytometry, dose response (AID 1341;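 active = dose-response curve with midpoint inside the tested range, moderate steepness, significant amplitude and little compound fluorescence or bead-attachment interference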;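 also: GST-tagged constitutively activated Ras mutant immobilized on beads and multiplexed with other GTPases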)
# GTPase HRas (Homo sapiens), sequence (P01112 whole entry, looked up): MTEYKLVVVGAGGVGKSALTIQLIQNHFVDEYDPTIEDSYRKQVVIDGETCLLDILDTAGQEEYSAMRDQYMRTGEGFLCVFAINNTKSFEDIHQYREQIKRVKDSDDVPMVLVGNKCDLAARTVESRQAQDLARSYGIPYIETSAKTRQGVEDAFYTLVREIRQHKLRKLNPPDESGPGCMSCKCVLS
# Cell division control protein 42 homolog (Homo sapiens), sequence (P60953 whole entry, looked up): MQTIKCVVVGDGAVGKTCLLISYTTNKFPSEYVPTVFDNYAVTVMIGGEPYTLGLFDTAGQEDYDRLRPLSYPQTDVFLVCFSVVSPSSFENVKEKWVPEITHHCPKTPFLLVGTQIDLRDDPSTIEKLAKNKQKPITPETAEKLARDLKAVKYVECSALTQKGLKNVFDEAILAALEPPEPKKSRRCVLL
SMILES,outcome [1],"fluorescence, percent of control (lower = inhibition) [2]","GTP binding, percent of control [3]",outcome [4],"GTP binding signal, raw median fluorescence (lower = inhibition) (MCF (arbitrary fluorescence units)) [5]",outcome [6]
COc1cccc(-c2cc(C(F)(F)F)c(C#N)c(=O)[nH]2)c1,inactive,30%,75.7%,inactive,230,inactive
N#Cc1c(Nc2ccccc2)c(/C=N/N=C/c2ccccc2)c[nH]c1=O,inactive,35.5%,81.7%,inactive,211,inactive
O=C(O)c1c(C(F)(F)F)ccnc1NCc1ccccc1,inactive,61.8%,224%,inactive,57.2,inactive
Cc1c2cc(O)c(=O)cc-2oc2cc(O)c(O)cc12,inactive,5290%,5530%,inactive,5510,inactive
Cc1cc(NC(=O)/C(C#N)=C/c2ccc(-c3ccc(SC(F)F)cc3)o2)n(-c2ccccc2)n1,inactive,75.1%,96.7%,inactive,211,inactive
COC(=O)c1ccccc1NC(=O)CSCC(=O)Nc1ccccc1OC,inactive,37.9%,81.9%,inactive,230,inactive
COc1cccc(N2CCN(C(=O)CCCCCNc3nc(=S)[nH]c4ccccc34)CC2)c1,inactive,38.1%,79.5%,inactive,264,inactive
CCC(=O)N=C1SC2CS(=O)(=O)CC2N1c1cccc(OC)c1 (stereo not given),inactive,89%,162%,inactive,180,inactive
Cc1ccc([N+](=O)[O-])cc1-c1ccc(/C=C(\C#N)c2[nH]nc(N)c2C#N)o1,inactive,32.4%,72.8%,inactive,221,inactive
Cn1c(SCC(=O)Nc2cccc(Br)c2)nnc1-c1cc2ccccc2o1,inactive,101%,189%,inactive,180,inactive
N#C/C(=C\c1ccncc1)c1nc2ccccc2[nH]1,inactive,31%,81.6%,inactive,273,inactive
CC1(C)Cc2c(sc3c2C2=NCCN2C=N3)CS1,inactive,38.3%,86.3%,inactive,280,inactive
O=C(Cn1cnc2cc([N+](=O)[O-])ccc2c1=O)NCc1ccc(Cl)cc1,inactive,34.9%,82.3%,inactive,192,inactive
CN(/N=C/c1cccnc1)C1=NS(=O)(=O)c2ccccc21,inactive,36.2%,50.7%,inactive,137,inactive
CCOC(=O)c1ccc(Nc2nc(C(=O)OCC)nc3ccccc23)cc1,inactive,66.3%,128%,inactive,159,inactive
COc1ccc(C2(CNC(=O)C(c3ccccc3)c3ccccc3)CCOCC2)cc1OC,inactive,34%,80.6%,inactive,276,inactive
COc1ccc(OCC(=O)Nc2nonc2NC(=O)COc2ccc(OC)cc2)cc1,inactive,38.2%,79.5%,inactive,234,inactive
Cc1cc(NCc2ccccn2)n2c(nc3ccccc32)c1C#N,inactive,42.7%,87.9%,inactive,192,inactive
S=c1[nH]nc(-c2ccco2)n1-c1ccc(Cl)cc1,inactive,28.4%,67.6%,inactive,209,inactive
Cc1cc(OCCn2cc(C(=O)O)c3ccccc32)ccc1Cl,inactive,58.3%,84.4%,inactive,28.3,inactive

SMILES,outcome [1],"fluorescence, percent of control (lower = inhibition) [2]","GTP binding, percent of control [3]",outcome [4],"GTP binding signal, raw median fluorescence (lower = inhibition) (MCF (arbitrary fluorescence units)) [5]",outcome [6]
COc1c(C)cccc1C(=O)NC(=S)Nc1ccc2c(c1)Cc1ccccc1-2,inactive,73.4%,151%,inactive,144,inactive
O=C(Cc1ccc(Nc2nc(=S)[nH]c3ccccc23)cc1)NC1CCCCC1,inactive,25.9%,61.6%,inactive,153,inactive
Cc1ccc(Nc2cc(C(=O)O)c3ccccc3n2)c(C)c1,inactive,60.5%,83.7%,inactive,33.1,inactive
Cc1ccc(Nc2c(F)c(F)c(F)c(F)c2C(=O)O)cc1,inactive,84.8%,106%,inactive,74,inactive
Cc1cc2ccccn2c1C(=O)c1cc([N+](=O)[O-])cc([N+](=O)[O-])c1,inactive,37.4%,85.6%,inactive,270,inactive
CCN(CC)S(=O)(=O)c1cc([N+](=O)[O-])ccc1N=Nc1c(O)[nH]c2ccccc12,inactive,82.9%,87.4%,inactive,351,inactive
CC1=C(C(=O)Nc2ccccc2)C(c2ccc(Cl)cc2)n2c(s/c(=C/c3cccc(OCC(=O)O)c3)c2=O)=N1 (stereo not given),inactive,26.5%,75.3%,inactive,176,inactive
O=c1c2ccccc2nc2c3ccccc3c(NCc3ccco3)nn12,inactive,80.4%,122%,inactive,144,inactive
COc1cccc2c(SCC(=O)N/N=C/c3ccc(O)c(O)c3)cc(C)nc12,inactive,27.5%,60.2%,inactive,119,inactive
Clc1cccc(Cl)c1/C=N\Nc1nccs1,inactive,96.7%,151%,inactive,190,inactive
COc1ccc(CC(=O)Nc2ccc(C(=O)Nc3nccs3)cc2)cc1OC,inactive,36.7%,75.2%,inactive,163,inactive
O=[N+]([O-])c1cccc(S(=O)(=O)N2CCCC2)c1,inactive,52.4%,63.8%,inactive,205,inactive
N#Cc1c2nc3ccccc3nc2n2cc(NC(=O)c3ccc(F)cc3)ccc12,inactive,49.3%,64.8%,inactive,158,inactive
CCOC(=O)c1c(CSc2ccccc2)n(C)c2cc(Br)c(OCC(O)CNC(CO)(CO)CO)cc12 (stereo not given),inactive,94.1%,147%,inactive,320,inactive
O=S(=O)(Cc1ccccc1)N1CCc2ccccc21,inactive,48.6%,63.7%,inactive,202,inactive
COc1ccc(-c2cc(C(F)(F)F)n3nc(C(=O)O)cc3n2)cc1OC,inactive,30.7%,67.7%,inactive,140,inactive
O=c1c2ccccc2nc2c3ccccc3cnn12,inactive,46.9%,88.4%,inactive,175,inactive
Cc1nc(Nc2ccc(C(=O)O)cc2)nc(Nc2ccc(C(=O)O)cc2)c1[N+](=O)[O-],inactive,28.7%,64.9%,inactive,111,inactive
Cc1cccc(/C=N/N(CCO)C2=NS(=O)(=O)c3ccccc32)c1,inactive,28.3%,67.6%,inactive,139,inactive
Cn1c(N/N=C/c2cccs2)nc2c1c(=O)n(Cc1ccccc1)c(=O)n2C,inactive,39.1%,51.7%,inactive,143,inactive

SMILES,outcome [1],"fluorescence, percent of control (lower = inhibition) [2]","GTP binding, percent of control [3]",outcome [4],"GTP binding signal, raw median fluorescence (lower = inhibition) (MCF (arbitrary fluorescence units)) [5]",outcome [6]
CCOC(=O)c1nc(Nc2ccc(C(=O)OC)cc2)c2ccccc2n1,inactive,43.9%,115%,inactive,128,inactive
COc1cccc(C(=O)O)c1OCc1c(C)cccc1C,inactive,58.8%,204%,inactive,54.1,inactive
CCOc1ccccc1NC(=O)CSc1ccc2nnc(-c3cccnc3)n2n1,inactive,29.2%,65.1%,inactive,136,inactive
O=c1[nH]c(N/N=C\c2ccc3c(c2)OCO3)nc2ccccc12,inactive,80.8%,118%,inactive,202,inactive
Nc1[nH]nc2ncc3cc4ccccc4nc3c12,inactive,34.1%,71.9%,inactive,153,inactive
Cc1ccc(OCCn2c(SCCC(=O)O)nc3ccccc32)cc1,inactive,61.3%,88.9%,inactive,34.5,inactive
Cc1ccc(-n2c(=O)[nH]c3c(oc4ccccc43)c2=O)cc1,inactive,34.8%,78.7%,inactive,332,inactive
CCCN1C(=O)/C(=C\C=C2/Sc3ccccc3N2CC)SC1=S,inactive,34.7%,57.8%,inactive,181,inactive
COc1cc(/C=N/NC(N)=O)cc([N+](=O)[O-])c1O,inactive,35.1%,78.6%,inactive,175,inactive
O=c1c2ccccc2nc2c3ccccc3c(NCc3ccccn3)nn12,inactive,33.4%,68.8%,inactive,167,inactive
COc1cc(/C=C2\SC(=Nc3ccc(O)cc3)NC2=O)cc(OC)c1O,inactive,36.9%,79.8%,inactive,267,inactive
O=c1c(/C=N/Nc2ccccc2)c(Sc2nnnn2-c2ccccc2)nc2ccccn12,inactive,107%,114%,inactive,308,inactive
COc1ccc(OCc2nc3c4cc(OC)c(OC)cc4nc(=S)n3[nH]2)cc1,inactive,31.9%,75.5%,inactive,186,inactive
CN1CCc2nc3ccc(Cl)cc3c(-c3ccccc3Cl)c2C1,inactive,37.3%,81.8%,inactive,257,inactive
S=c1[nH]nc(-c2ccc3ccccc3n2)n1-c1ccccc1Cl,inactive,45.1%,60.2%,inactive,165,inactive
N#Cc1c(=O)c2nc(NCc3ccccc3)ncc2n2ccccc12,inactive,41.3%,48.1%,inactive,0,inactive
Cc1nc2nc(SCC(=O)O)nn2c(C)c1Cc1ccccc1Cl,inactive,29.1%,84%,inactive,228,inactive
CN(/N=C/c1ccc(Br)o1)C1=NS(=O)(=O)c2ccccc21,inactive,32.2%,69.7%,inactive,185,inactive
CCCCNC(=O)c1cc([N+](=O)[O-])[nH]n1,inactive,56.1%,74.5%,inactive,282,inactive
O=C(CNC(=O)Cc1ccccc1)N=Nc1c(O)n(Cc2ccc3c(c2)OCO3)c2ccccc12,inactive,36.1%,48.5%,inactive,112,inactive
